In PubChem BioAssay one finds composite z-score and z-score data, which are given here for 5 compounds.

Molecules are shown by their SMILES. Active and inactive are the calls of the source.

The nature of test [1]: small molecules captured by biotinylated probe aFSTL3 – biochemical, small-molecule microarray, fluorescence 635/667, stem cell growth factor project, primary screen (AID 1064).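 Also: measures binding of the biotinylated anti-FSTL3 antibody to printed compounds.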 The following applies: higher = more signal.
The nature of test [2]: binders from COS7 lysate, DM2A8 probe, primary screen, torsin A project, cell lysate, small-molecule microarray, fluorescence 635/667 (AID 1065). The following applies: higher = more signal, COS7 lysate expressing mutant human TOR1A.
Test [3] in a line: small molecules captured by biotinylated probe aFGF2 – biochemical, small-molecule microarray, fluorescence 635/667, stem cell growth factor project, primary screen (AID 1067).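 Also: measures binding of biotinylated aFGF2 protein to printed compounds on slides; z-score merges feature fluorescence and signal-to-noise across triplicate slides.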 Particulars: higher = more signal.
The nature of test [4]: small molecules captured by biotinylated probe aFGF10 – biochemical, small-molecule microarray, fluorescence 635/667, stem cell growth factor project, primary screen (AID 1071).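 Also: score merges 667 nm spot intensity and signal to noise from triplicate slides.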 Particulars: higher = more signal.
For test [5], the target named is Neurogenic locus notch homolog protein 2 (Homo sapiens) (UniProt Q04721). Kind of test: small molecules binding Notch2 protein – biochemical, small-molecule microarray, 635 nm fluorescence, stem cell growth factors, primary screen (AID 1073). Particulars: higher = more signal.
Chain of Neurogenic locus notch homolog protein 2 (Homo sapiens) (Q04721 whole entry, looked up, canonical isoform): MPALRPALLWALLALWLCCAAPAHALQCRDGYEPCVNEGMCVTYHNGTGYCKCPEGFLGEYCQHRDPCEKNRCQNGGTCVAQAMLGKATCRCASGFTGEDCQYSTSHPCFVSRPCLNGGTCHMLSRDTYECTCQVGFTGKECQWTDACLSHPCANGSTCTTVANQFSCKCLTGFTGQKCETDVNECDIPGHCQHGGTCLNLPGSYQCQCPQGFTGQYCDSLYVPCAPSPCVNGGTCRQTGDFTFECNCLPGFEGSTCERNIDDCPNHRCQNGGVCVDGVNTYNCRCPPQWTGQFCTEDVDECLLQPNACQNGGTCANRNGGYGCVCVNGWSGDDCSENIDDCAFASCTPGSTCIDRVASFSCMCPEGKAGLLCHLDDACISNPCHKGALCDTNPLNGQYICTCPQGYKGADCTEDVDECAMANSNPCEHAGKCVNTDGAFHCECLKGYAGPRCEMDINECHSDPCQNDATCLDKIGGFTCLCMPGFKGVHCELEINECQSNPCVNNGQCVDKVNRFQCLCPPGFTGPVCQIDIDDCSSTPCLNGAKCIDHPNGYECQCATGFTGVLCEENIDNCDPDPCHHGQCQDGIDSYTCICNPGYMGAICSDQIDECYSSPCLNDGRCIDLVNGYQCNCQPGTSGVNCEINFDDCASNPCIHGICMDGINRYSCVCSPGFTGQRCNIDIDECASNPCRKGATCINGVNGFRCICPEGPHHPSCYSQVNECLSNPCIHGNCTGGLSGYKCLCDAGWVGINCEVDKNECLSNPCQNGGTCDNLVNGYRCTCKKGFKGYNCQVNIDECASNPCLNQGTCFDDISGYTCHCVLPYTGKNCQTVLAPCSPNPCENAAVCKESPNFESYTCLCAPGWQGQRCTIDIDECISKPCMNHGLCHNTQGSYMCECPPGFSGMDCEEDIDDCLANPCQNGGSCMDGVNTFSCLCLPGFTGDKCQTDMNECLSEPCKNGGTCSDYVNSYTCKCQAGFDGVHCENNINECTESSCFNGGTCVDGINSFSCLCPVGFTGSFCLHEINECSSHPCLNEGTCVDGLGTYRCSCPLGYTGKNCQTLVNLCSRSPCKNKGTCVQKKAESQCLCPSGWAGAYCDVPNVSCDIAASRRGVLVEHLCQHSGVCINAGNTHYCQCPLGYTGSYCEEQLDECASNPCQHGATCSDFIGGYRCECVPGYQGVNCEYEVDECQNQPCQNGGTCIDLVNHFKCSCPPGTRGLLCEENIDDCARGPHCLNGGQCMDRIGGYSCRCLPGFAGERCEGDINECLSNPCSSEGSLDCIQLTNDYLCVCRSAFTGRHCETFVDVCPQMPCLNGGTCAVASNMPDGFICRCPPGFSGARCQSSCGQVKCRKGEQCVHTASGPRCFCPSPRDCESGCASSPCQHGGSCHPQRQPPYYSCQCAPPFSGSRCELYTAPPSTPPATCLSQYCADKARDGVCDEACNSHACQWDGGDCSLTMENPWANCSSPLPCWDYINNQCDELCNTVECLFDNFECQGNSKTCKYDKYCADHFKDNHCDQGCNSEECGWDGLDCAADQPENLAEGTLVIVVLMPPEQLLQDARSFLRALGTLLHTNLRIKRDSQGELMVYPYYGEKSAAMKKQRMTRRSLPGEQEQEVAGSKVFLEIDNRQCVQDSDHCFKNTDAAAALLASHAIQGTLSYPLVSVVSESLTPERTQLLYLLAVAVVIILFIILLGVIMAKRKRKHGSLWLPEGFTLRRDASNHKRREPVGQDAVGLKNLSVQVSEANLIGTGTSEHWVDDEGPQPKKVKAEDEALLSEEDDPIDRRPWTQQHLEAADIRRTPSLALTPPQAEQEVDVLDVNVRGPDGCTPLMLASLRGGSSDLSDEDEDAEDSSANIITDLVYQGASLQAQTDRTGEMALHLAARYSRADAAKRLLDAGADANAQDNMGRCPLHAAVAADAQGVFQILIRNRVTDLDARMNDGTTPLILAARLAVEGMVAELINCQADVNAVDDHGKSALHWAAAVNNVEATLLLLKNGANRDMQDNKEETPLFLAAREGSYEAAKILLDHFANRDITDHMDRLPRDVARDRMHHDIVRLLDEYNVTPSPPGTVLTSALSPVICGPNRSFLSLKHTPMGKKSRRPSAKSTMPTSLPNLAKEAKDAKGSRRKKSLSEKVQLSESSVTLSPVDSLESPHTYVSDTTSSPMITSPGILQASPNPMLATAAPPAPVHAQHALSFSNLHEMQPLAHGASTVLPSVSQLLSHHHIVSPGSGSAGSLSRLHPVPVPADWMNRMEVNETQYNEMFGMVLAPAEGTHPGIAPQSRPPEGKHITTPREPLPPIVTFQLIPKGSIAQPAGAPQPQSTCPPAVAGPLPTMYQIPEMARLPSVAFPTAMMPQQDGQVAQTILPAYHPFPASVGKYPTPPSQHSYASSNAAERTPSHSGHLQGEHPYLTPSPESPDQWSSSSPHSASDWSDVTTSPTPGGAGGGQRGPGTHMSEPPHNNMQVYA
Test [6] concerns the target Pro-neuregulin-1, membrane-bound isoform (Homo sapiens) (UniProt Q02297). Nature of the test: small molecules binding neuregulin-1 protein – biochemical, small-molecule microarray, fluorescence 635/667, psychiatric disease protein project, primary screen (AID 1075).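 Also: score combines 667 nm spot fluorescence with signal to noise.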 The following applies: NRG1 binding, 635 nm fluorescence, higher = more signal.
The subject of test [7] is Neuregulin-1 EGF-like domain. Nature of the test: small molecules binding NRG1 EGF domain – biochemical, small-molecule microarray, 635 nm fluorescence, primary screen (AID 1081).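 Also: binding of the protein to compounds printed on small-molecule microarray slides.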 Particulars: higher = more signal.
Test [8] can be described thus: FRG1 expression reporter modulators in myotubes – cell-based, C2C12 myotubes, firefly/Renilla luciferase, luminescence, FRG1 inhibition for FSHD, primary screen (AID 1084). The following applies: FRG1 promoter luciferase, higher = more signal, called active from +8 up or from −8 down.
Test [9] in a line: small molecules captured by biotinylated probe aFST – biochemical, small-molecule microarray, fluorescence 635/667, stem cell growth factor project, primary screen (AID 1086).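 Also: score merges 667 nm fluorescence with signal-to-noise of each printed compound spot.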 Particulars: higher = more signal.
A short description of test [10]: binders of probe aHhip on microarray, primary screen, stem cell growth factor project, biochemical, small-molecule microarray, fluorescence 635/667 (AID 1087).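 Also: score merges spot fluorescence at 667nm with spot signal to noise ratio.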 Particulars: higher = more signal.
Test [11] deals with PRMT1 (protein arginine N-methyltransferase 1). Nature of the test: small molecules binding arginine methyltransferase PRMT1 – biochemical, small-molecule microarray, 635 nm fluorescence, primary screen (AID 1088).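 Also: binding of Prmt1 protein to compounds spotted on small-molecule microarray slides.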 The following applies: higher = more signal.
The nature of test [12]: growth effects on S. cerevisiae YJM789 – YJM789 clinical isolate, OD600, 24 h, basal, primary screen (AID 1089).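 Also: growth of clinical yeast isolate S. cerevisiae YJM 789 seeded 1000 cells per well; test concentration not given here.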 Particulars: higher = more signal, called active from +8 up or from −8 down.
Test [13] in a line: S. pombe growth modifiers, basal conditions – strain 972, OD600, 24 h, no modulator, primary screen (AID 1090).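 Also: basal condition with compound alone and no growth modifier present; test concentration not given here.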 Particulars: S. pombe 972 growth, higher = more signal, called active from +8 up or from −8 down.
A short description of test [14]: budding yeast growth modifiers under rapamycin – strain BY4716, OD600, 96 h, primary screen (AID 1091). Also: test concentration not given here. Particulars: S. cerevisiae BY4716 + rapamycin, higher = more signal, called active from +8 up or from −8 down.
In test [15] the target is Torsin-1A-interacting protein 2 (Homo sapiens) (UniProt Q8NFQ8). Kind of test: small molecules binding lysate-expressed LULL1 – cell lysate, human LULL1 lysate, 635/667 nm fluorescence, primary screen (AID 1092).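 Also: probe is lysate of COS7 cells overexpressing human LULL1; score merges per-feature 667 nm fluorescence with signal-to-noise.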 The following applies: small-molecule microarray, hLULL1 lysate binding, 635 nm fluorescence; higher = more signal.
Chain of Torsin-1A-interacting protein 2 (Homo sapiens) (Q8NFQ8 whole entry, looked up): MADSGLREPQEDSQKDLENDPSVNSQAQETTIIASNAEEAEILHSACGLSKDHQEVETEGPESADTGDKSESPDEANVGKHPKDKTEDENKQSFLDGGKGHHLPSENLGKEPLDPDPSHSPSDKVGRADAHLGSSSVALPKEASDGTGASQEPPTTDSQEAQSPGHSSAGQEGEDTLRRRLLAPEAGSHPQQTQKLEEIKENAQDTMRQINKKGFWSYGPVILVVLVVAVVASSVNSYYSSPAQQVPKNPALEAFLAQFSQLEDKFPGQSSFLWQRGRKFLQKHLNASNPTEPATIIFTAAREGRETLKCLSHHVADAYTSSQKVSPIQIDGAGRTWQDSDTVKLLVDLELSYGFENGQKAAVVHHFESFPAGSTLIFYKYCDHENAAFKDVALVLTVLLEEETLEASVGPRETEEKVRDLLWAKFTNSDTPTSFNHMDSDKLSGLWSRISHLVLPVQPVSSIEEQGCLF
Test [16] can be described thus: optical density change of DRC41 E. coli – strain DRC41, OD650, 24 h, E. coli filamentation project, primary screen (AID 1093).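 Also: MC1000 strain lacking acrAB efflux and sulA so SOS filamentation is blocked; test concentration not given here.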 The following applies: E. coli DRC41 growth, higher = more signal, called active from +8 up or from −8 down.
Test [17] is described as follows: probe aLefty2 binding to arrayed compounds – biochemical, biotinylated probe, 635/667 nm fluorescence, primary screen (AID 1094).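 Also: score merges spot fluorescence near 667 nm with spot signal-to-noise ratio.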 Particulars: small-molecule microarray, higher = more signal.
The subject of test [18] is Noggin (protein binding on small-molecule microarray). Nature of the test: small molecules binding Noggin protein – biochemical, 635/667 nm fluorescence, primary screen (AID 1095).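 Also: score merges 667 nm feature fluorescence with signal to noise over triplicate slides.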 The following applies: 635 nm fluorescence, higher = more signal.
Test [19] has as its target Neurogenic locus notch homolog protein 3 (Homo sapiens) (UniProt Q9UM47). Kind of test: small molecules binding NOTCH3 protein – biochemical, 635/667 nm fluorescence, primary screen (AID 1096). Particulars: small-molecule microarray, 635 nm fluorescence, higher = more signal.
Test [20] can be described thus: probe aEGFR binding to arrayed compounds – biochemical, biotinylated probe, 635/667 nm fluorescence, primary screen (AID 1097).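 Also: probe is a biotinylated anti-EGFR antibody binding compounds printed on slides; score combines fluorescence near 667 nm and signal to noise of each spot.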 Particulars: small-molecule microarray, higher = more signal.

Chain of Pro-neuregulin-1, membrane-bound isoform (Homo sapiens) (Q02297 whole entry, looked up, the tested form may be a part, canonical isoform): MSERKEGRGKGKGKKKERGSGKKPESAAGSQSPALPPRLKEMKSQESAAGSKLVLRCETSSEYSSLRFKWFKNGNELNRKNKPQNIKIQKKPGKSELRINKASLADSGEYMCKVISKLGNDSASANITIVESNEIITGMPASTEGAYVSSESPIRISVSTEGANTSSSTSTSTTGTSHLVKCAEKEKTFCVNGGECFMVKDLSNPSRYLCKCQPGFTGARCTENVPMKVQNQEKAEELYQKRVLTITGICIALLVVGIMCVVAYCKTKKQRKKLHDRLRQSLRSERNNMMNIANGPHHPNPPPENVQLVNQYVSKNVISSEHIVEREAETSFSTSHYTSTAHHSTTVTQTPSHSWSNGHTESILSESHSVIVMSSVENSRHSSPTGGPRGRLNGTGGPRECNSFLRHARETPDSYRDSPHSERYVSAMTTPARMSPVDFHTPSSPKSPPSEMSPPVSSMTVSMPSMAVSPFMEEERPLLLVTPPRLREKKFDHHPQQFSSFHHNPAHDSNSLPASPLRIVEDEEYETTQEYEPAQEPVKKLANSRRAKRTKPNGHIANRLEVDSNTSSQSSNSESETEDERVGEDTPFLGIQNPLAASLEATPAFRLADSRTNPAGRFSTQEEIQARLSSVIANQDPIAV

`CCc1cc2c(nc1CC)CCN(CCC(C)=NOC[C@H]1O[C@H](c3ccccc3)C=C[C@@H]1Oc1ccc(OC)cc1)C2`: the composite z-score in [1] is 0.0529; in test [2] it was 0.732; in test [3], -0.178; in test [4], -0.147; in test [5], -0.391; in test [6], 0.121. Moreover, the composite z-score in test [7] was 0.734; in test [9] it was 0.0567; in test [10], 0.12; in test [11] it was 0.841; in test [15], 0.825; in test [17], -0.164. Moreover, the composite z-score in test [18] is 0.0346; in test [19] it was 0.215; in [20] it was -0.0549. Besides, the z-score in test [8] is 1.39 (inactive); in [12], -0.837 (inactive); in test [13], -5.85 (inactive); in [14], -0.473 (inactive); in test [16] it was -0.782 (inactive).
Consider `CC[C@@H](c1ccccc1)n1c(=O)n2n(c1=O)[C@H]1[C@H](O)[C@@H]3O[C@@H]3C(=O)[C@H]1CC2`, for which the composite z-score is -0.66 in test [1]; -0.283 in test [2]; -0.103 in [3]; 0.335 in [4]; 0.395 in test [5]; -0.0023 in [6]. For the same compound, the composite z-score is -0.088 in [7]; 0.0182 in test [9]; 0.0373 in test [10]; 0.342 in [11]; 0.396 in test [15]; 0.444 in test [17]. The values for the composite z-score in test [18], in test [19] and in test [20] were 0.417, 0.285 and -0.0431, respectively. For the same compound, the z-score in [8] is 0.327 (inactive); in [12] it was -0.0637 (inactive); in test [13] it was -2.45 (inactive); in test [14], -0.0584 (inactive); in test [16], 0.473 (inactive).
In the case of `C=C(C)C(=O)OCC1CN2[C@@H](CC[C@@H](C)[C@@H]2c2ccc(Br)cc2)C(=O)O1` (stereo not given in full), the composite z-score in [1] was -0.393; in test [2], 0.0802; in test [3], -0.15; in test [4] it was 0.2; in test [5] it was 0.331; in test [6], -0.0076. The composite z-score in test [7] was 0.546; in [9], 0.444; in [10], -0.21; in test [11], 0.855; in test [15], 0.734; in [17], -0.118. For the same compound, the composite z-score in [18] was 0.172; in test [19], 0.947; in [20] it was -0.128. In addition, the z-score in test [8] was 1.11 (inactive); in test [12], 0.275 (inactive); in test [13], -0.369 (inactive); in [14], -0.427 (inactive); in [16], -0.166 (inactive).
As for `CCOC(=O)NN=C1C[C@@H](O)[C@@H](O)[C@@H]2[C@@H]3C(=O)N(c4cccc(Oc5ccccc5)c4)C(=O)[C@@H]3CC[C@H]12`, the composite z-score is -0.441 in test [1]; 0.192 in test [2]; -0.187 in test [3]; 0.221 in test [4]; 0.615 in [5]; 0.855 in [6]. Moreover, the composite z-score in test [7] was 0.234; in [9] it was 0.0755; in test [10], -0.0645; in [11], 0.626; in test [15], 0.0068; in [17] it was -0.175. Besides, the composite z-score is 0.311 in [18], 0.589 in test [19] and -0.0371 in [20]. Besides, the z-score in test [8] was -0.0124 (inactive); in [12], -1.57 (inactive); in [13], -0.216 (inactive); in [14] it was -0.873 (inactive); in [16], -0.998 (inactive).
`COCCNC(=O)OCC1CCCC2(CC(OC(=O)NCc3ccc4c(c3)OCO4)CC(CCC(=O)N[C@@H](C)C(=O)OC)O2)O1` (stereo not given in full): the composite z-score in [1] is -0.463; in test [2], 0.362; in [3] it was -0.116; in test [4], 0.387; in test [5] it was 1.05; in test [6] it was 0.191. In addition, the composite z-score in test [7] was 0.699; in [9] it was 0.171; in test [10], -0.0994; in [11], 1.52; in test [15] it was 1.55; in test [17], -0.161. The composite z-score in [18] was 0.54; in test [19], 1.1; in [20], -0.0286. The z-score was 0.502 (inactive) in test [8]; -0.05 (inactive) in test [12]; 1.02 (inactive) in test [13]; -0.62 (inactive) in test [14]; -0.427 (inactive) in [16].
